# GLP1R ag: activates the human GLP-1 receptor. Potency, µM (highest dose often 45.6 µM), actives largely listed as activators. HEK293 GLP-1R CRE-luciferase, luminescence, 4-6 h; cells express a hypersensitive GLP-1R form. P43220. 380,000 tested, 0.007% active
# Target sequence (P43220 whole entry, looked up): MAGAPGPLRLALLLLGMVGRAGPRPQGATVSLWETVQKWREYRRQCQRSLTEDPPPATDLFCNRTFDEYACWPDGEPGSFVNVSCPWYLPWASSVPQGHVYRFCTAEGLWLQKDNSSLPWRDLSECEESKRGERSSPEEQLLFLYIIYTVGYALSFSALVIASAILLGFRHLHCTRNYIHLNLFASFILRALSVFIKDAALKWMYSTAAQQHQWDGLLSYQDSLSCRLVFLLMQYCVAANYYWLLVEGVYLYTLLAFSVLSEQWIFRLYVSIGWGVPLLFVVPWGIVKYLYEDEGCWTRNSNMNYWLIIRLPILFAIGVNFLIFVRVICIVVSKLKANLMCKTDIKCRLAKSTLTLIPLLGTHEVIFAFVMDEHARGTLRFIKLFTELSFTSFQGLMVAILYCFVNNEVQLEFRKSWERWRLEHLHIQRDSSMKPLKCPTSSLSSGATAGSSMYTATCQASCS
# Tb PFK inh-1: inhibitors of T. brucei phosphofructokinase; 330,000 tested, 0.17% active; T. brucei PFK, ADP-Glo luminescence; AID 485367; O15648; Potency, µM (top dose mostly 57.5 µM), hits mostly inhibitors; also: nearly all actives have a fitted effect of over 60% in size
#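 In TEA buffer at pH 8.0 with 5 mM MgCl2, enzyme (1.25 nM) converted F6P (0.5 mM) and ATP (0.1 mM) for 45 min at room temperature. ADP product was read by luciferase luminescence.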
# PGK inhibitor: blocks T. brucei phosphoglycerate kinase; P07378; PGK/GAPDH coupled, Kinase-Glo luminescence, 60 min; Potency, µM (top dose mostly 57.5 µM), hits mostly inhibitors; 380,000 tested, 0.043% active; also: nearly all actives have a fitted effect of over 60% in size
#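 Recombinant glycosomal PGK reaction used 1,3-bisphosphoglycerate generated in-well by GAPDH (100nM final) in 100mM TEA pH 7.6, 5mM MgCl2, 0.01% Tween-20. After 60 minutes at room temperature, ATP was read by Kinase-Glo Plus luminescence end-point.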
# HEK293 tox: cytotoxic in the GLP-1 receptor inverse agonist counter-screen; 410,000 tested, 0.13% active; AID 624418; HEK293 cAMP-luciferase reporter cells, luminescence, 24 h; Potency, µM (titrated, usually from 38.3 µM), hits mostly inhibitors;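 also: loss of luciferase light is scored as toxicity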
#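 A 23 nL compound transfer followed 12 hours of cell culture at 37 deg C; exposure then lasted 24 hr. Luciferase assay detection reagent was dispensed and plates read for luminescence after a 12 min room-temperature wait.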
# Pin1 inh: blocks the human prolyl isomerase Pin1. Q13526. Pin1 FP peptide displacement, HiFluor488, 10 min. Potency, µM (titrated, usually from 115 µM), usual class: inhibitors. 390,000 tested, 0.009% active; active = well fitted inhibition curve with a large enough effect in the polarisation, with a control signal flat, not every such curve was filed as active; inconclusive = small, poorly fitted or top-dose-only effect, or effect the other way, or a change in a side signal; inactive = no such curve, though single readings can be large or run the other way; the % refers to the polarisation
# Target sequence (Q13526 whole entry, looked up): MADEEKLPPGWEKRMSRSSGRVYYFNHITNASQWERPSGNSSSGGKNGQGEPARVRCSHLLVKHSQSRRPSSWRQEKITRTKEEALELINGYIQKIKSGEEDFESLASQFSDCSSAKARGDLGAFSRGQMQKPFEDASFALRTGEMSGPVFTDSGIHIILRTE
# GLP1R inv ag: GLP-1 receptor (human) inverse agonism; P43220; HEK293 GLP-1R CRE-luciferase, luminescence, 24 h; GLP-1R form is constitutively active; Potency, µM (highest dose often 38.3 µM), most hits filed as inhibitors; 410,000 tested, 1.6% active; AID 624417; also: nearly all actives have a fitted effect of over 55% in size
#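 Constitutively active GLP-1R drives a cAMP-responsive luciferase in stably transfected HEK293 cells; test compounds are added after overnight (12 h) attachment and left 24 hr, and signal loss in luminescence marks inhibition.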
# TbPFK ATP: inhibits T. brucei PFK measured by ATP depletion; shares compounds with Tb PFK inh-1; Tb PFK enzyme, ATP depletion, Kinase-Glo Plus luminescence; Potency, µM (doses to about 57.5 µM); 1,100 tested, 47% active; calls by dose curve; also: nearly all actives have a fitted effect of over 60% in size
# Tb PFK inh-2: validation of T. brucei phosphofructokinase inhibitors | Potency, µM (doses to about 57.5 µM), actives largely listed as inhibitors | shares compounds with Tb PFK inh-1 | purified T. brucei PFK, ADP-Glo luminescence, 45 min | AID 504637 | 1,100 tested, 41% active; also: nearly all actives have a fitted effect of over 60% in size
# Numbers stand for hits; 0 = inactive; ? = inconclusive; - = no result given; [ ] = another dose, or the depositor's remark. A selection: hits, their analogues and other compounds. The true share with any hit is near 1.8%. Unless noted, calls follow the shape of the dose curve; as a rule, active = well fitted curve in the direction sought with a large enough effect; inconclusive = small, poorly fitted or top-dose-only effect, or another doubt; inactive = no such curve, though single readings can be large; an effect the other way counts as inactive or inconclusive.
SMILES,GLP1R ag,Tb PFK inh-1,PGK inhibitor,HEK293 tox,Pin1 inh,GLP1R inv ag,others
CC(C)(C)NC(=O)N1c2ccccc2Sc2ccccc21,0,0,0,0,0,?,
CCOC(=O)[C@]12Cc3cc(C)ccc3[C@H]1N(Cc1ccccc1)C(=O)c1cc(OC)ccc12,0,-,-,0,-,?,
COc1cc(CCN)c(OC)cc1Br,0,-,-,-,-,-,
COc1ccc(NC(=O)CCOc2cc(C)ccc2C)cc1S(=O)(=O)N1CCCCC1,0,0,0,0,0,?,
O=C(Cc1ccc(Br)cc1)N/N=C/c1ccc(-c2cccc(C(=O)O)c2)o1,0,11µM,0,0,0,0,TbPFK ATP=11µM;Tb PFK inh-2=12µM
COc1cccc(C(=O)NNC(=O)Cc2ccc([N+](=O)[O-])cc2)c1,0,?,0,0,0,0,TbPFK ATP=?;Tb PFK inh-2=?
COc1ccc(OC)c(NC(=O)c2cc(-c3cc(C)ccc3O)n[nH]2)c1,0,?,0,?,?,?,TbPFK ATP=0;Tb PFK inh-2=?
O=C(O)Cc1ccc(NC(=O)Nc2ccc(Br)cc2)cc1,0,?,0,0,0,0,TbPFK ATP=12µM;Tb PFK inh-2=23.9µM
COc1ccc(C(=O)CN2CCOCC2)cc1F,0,0,0,0,?,0,
CC1=NNC(=O)/C1=C\c1cn(-c2ccccc2)nc1-c1ccccc1,0,0,0,?,0,?,
CCCc1nc2ccccc2c(=O)n1-c1ccc(O)cc1,0,0,0,0,0,?,
CC1CCN(C(=O)N2c3ccccc3Sc3ccccc32)CC1,0,0,0,0,0,2µM,
CN(C)c1nc(OCc2ccccc2)c2ncc(=O)[nH]c2n1,0,-,0,0,0,0,
O=C1NC(=O)C(=Cc2ccc(-c3ccc(Cl)cc3)o2)C(=O)N1,0,0,0,0,0,?,
O=[N+]([O-])c1ccc(O)c([N+](=O)[O-])c1,0,-,0,0,0,0,
CC(C)OCCCNC(=O)c1c(N)n(Cc2cccs2)c2nc3ccccc3nc12,0,0,0,0,?,11µM,
CN1C(=O)c2ccccc2Sc2ccc(NC(=O)N3CCN(c4ccccc4)CC3)cc21,-,-,0,0,0,?,
CCOc1ccc(NC(=O)c2c(O)[nH]c(=O)[nH]c2=O)cc1,0,-,0,0,0,0,
CCN(CC)c1ccc(SS(=O)(=O)O)cc1,0,19µM,0,0,0,0,TbPFK ATP=10.7µM;Tb PFK inh-2=12µM
O=C1NC(c2cc3ccccc3nc2Cl)Nc2ccccc21 (stereo not drawn),0,0,0,0[1.53 µM],0,0,
C=CCN(C(=O)C1CC(=O)N(C2CCCC2)C1)c1nc(-c2ccc(S(C)(=O)=O)cc2)cs1 (stereo not drawn),0,0,0,?,0,?,
COc1ccc(NC(=O)Cc2ccc(Cl)c(Cl)c2)cn1,0,12µM,0,0,0,0,TbPFK ATP=6µM;Tb PFK inh-2=13µM
O=C1CC[C@@]2(O)C3Cc4ccc(O)c5c4C2(CCN3CC2CC2)[C@H]1O5 (stereo partly drawn),0,-,-,-,-,-,
Cc1cccc2sc(NNC(=O)c3cc(-c4cccs4)nc4ccccc34)nc12,0,0,0,?,0,?,
COc1ccc(/C=N\NC(=O)C2COc3ccccc3O2)cc1O (stereo not drawn),0,13.5µM,0,0,0,0,TbPFK ATP=8.49µM;Tb PFK inh-2=12µM
SMILES,GLP1R ag,Tb PFK inh-1,PGK inhibitor,HEK293 tox,Pin1 inh,GLP1R inv ag,others
CN(C)c1ccc(NC(=O)c2ccc(Cn3cc([N+](=O)[O-])cn3)cc2)cc1,0,24µM,0,?,0,?,TbPFK ATP=12µM;Tb PFK inh-2=27µM
COc1ccc(C(=O)CSC#N)cc1OC,0,?,0,?,0,0,TbPFK ATP=4.8µM;Tb PFK inh-2=12µM
CC1=NOC(=O)/C1=C\c1ccc(-c2cccc(Cl)c2)o1,0,21µM,0,?,0,0,TbPFK ATP=6µM;Tb PFK inh-2=11µM
COc1ccccc1C(=O)NCC(=O)OCC(=O)Nc1ccc2[nH]c(=O)[nH]c2c1,0,27µM,0,0,0,0,TbPFK ATP=?;Tb PFK inh-2=?
COc1ccc(NS(=O)(=O)c2ccc3c(c2)CCCN3C(=O)C2CCC2)cc1OC,-,-,0,0,0,?,
CCNC(C)Cc1ccc2c(c1)OCO2 (stereo not drawn),0,-,-,-,-,-,
CC[C@@H](C(=O)[C@@H](C)[C@@H](O)[C@H](C)[C@@H]1O[C@@H]([C@@H](CC)C(=O)O)CC[C@@H]1C)[C@H]1O[C@]2(C=C[C@@H](O)[C@]3(CC[C@@](C)([C@H]4CC[C@](O)(CC)[C@H](C)O4)O3)O2)[C@H](C)C[C@@H]1C,0,-,0,4µM,0,?,
O=[N+]([O-])c1ccc(NCc2ccc3c(c2)OCO3)cc1,?,6µM,0,0,0,0,TbPFK ATP=4.8µM;Tb PFK inh-2=12µM
O=C(O[C@@H]1OC2COC(=O)c3cc(O)c(O)c(O)c3-c3c(cc(O)c(O)c3O)C(=O)O[C@@H]([C@H]1O)[C@@H]2O)c1cc(O)c(O)c(O)c1,0,2.13µM,0,0,?,0,TbPFK ATP=0.0675µM;Tb PFK inh-2=0.0849µM
CS(=O)(=O)NN1C(=O)c2ccccc2NC1c1cc2ccccc2nc1Cl (stereo not drawn),0,21.3µM,0,0,0,0,TbPFK ATP=9.53µM;Tb PFK inh-2=23.9µM
O=C(NNC(=O)c1ccc2nonc2c1)Nc1ccc(Cl)cc1,0,15µM,0,0,0,?,TbPFK ATP=?;Tb PFK inh-2=?
COc1ccc(-n2c(=O)[nH]c3ccccc3c2=O)cc1,0,0,0,0,0,0,
O=[N+]([O-])c1ccc(NCc2ccccc2)nc1,0,?,0,0,0,0,TbPFK ATP=?;Tb PFK inh-2=?
COc1ccc(C(=O)NCc2ccc(Cl)c(Cl)c2)cc1OC,0,13µM,0,0,0,0,TbPFK ATP=8.5µM;Tb PFK inh-2=27µM
O=c1cc2c(=O)oc3cc(O)c(O)oc3c2c(O)c1O,0,7.57µM,?,0,-,0,TbPFK ATP=1.2µM;Tb PFK inh-2=1.35µM
COc1cc(/C=C(\C#N)C(=O)c2ccc(O)c(O)c2)cc(I)c1O,0,1.69µM,?,0,?,0,TbPFK ATP=0;Tb PFK inh-2=0
Cc1ccc(C)c(CN2C(=O)c3ccccc3S(=O)(=O)c3ccc(C(=O)N4CCCCCC4)cc32)c1,-,-,-,0,0,0,
N#Cc1sc(NCc2cccc(Cl)c2)nc1Cl,0,?,0,0,0,?,TbPFK ATP=19µM;Tb PFK inh-2=30.1µM
CC(C)(C)c1cc(OC(=O)Cc2ccccc2)ccc1O,0,0,0,0,?,0,
COc1ccc(OCC(=O)OCC(=O)Nc2ccc3[nH]c(=O)[nH]c3c2)cc1,0,30µM,0,0,0,0,TbPFK ATP=?;Tb PFK inh-2=?
COc1ccc(C(CNC(=O)Cc2ccc(Cl)c(Cl)c2)N(C)C)cc1 (stereo not drawn),0,0,0,0,0,?,
